This is a sample that favours compounds with a hit; in the whole collection about 1.5% have one here.
APEX1 inh = APE1 (human) endonuclease inhibition; recombinant APE1, TAMRA/BHQ-2 abasic DNA cleavage fluorescence; actives 0.35% (n = 350,000); P27695; Potency, µM (top dose mostly 65.8 µM), hits mostly inhibitors; further: nearly all actives have a fitted effect of over 55% in size
Target sequence (P27695 whole entry, looked up): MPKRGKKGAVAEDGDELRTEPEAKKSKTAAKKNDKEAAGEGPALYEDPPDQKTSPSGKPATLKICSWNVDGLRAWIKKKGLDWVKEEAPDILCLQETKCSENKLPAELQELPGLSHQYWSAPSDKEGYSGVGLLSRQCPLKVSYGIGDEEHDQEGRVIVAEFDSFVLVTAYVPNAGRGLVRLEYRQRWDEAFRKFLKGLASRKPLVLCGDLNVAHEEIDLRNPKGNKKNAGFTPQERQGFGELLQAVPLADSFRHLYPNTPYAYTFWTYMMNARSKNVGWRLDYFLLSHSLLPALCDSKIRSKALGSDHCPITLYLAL
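Quantitative HTS: incision of a TAMRA/BHQ-2 double-stranded substrate bearing a tetrahydrofuran abasic site by 0.75 nM APE1 raises fluorescence. Substrate 50 nM final, added after 15 min compound preincubation at room temperature; progress as third-minus-first kinetic read difference.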
RECQ1 inh = RECQ1 (human) helicase inhibition; RECQ1 DNA unwinding, red fluorescence kinetic read; Potency, µM (top dose mostly 57.3 µM), most hits filed as inhibitors; actives 0.54% (n = 240,000); AID 2549; further: nearly all actives have a fitted effect of over 30% in size
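RECQ1T1 50 nM; forked duplex (20 bp + 30-nt ss tails) 200 nM, ATP 2 mM final; pH 8.0, 2 mM MgCl2, 2.5 ug/ml poly(dI-dC); 15 min compound preincubation; discontinuous kinetic read over 2 h at RT.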
FEN1 inh = inhibitors of human flap endonuclease 1. P39748. Potency, µM (doses to about 114 µM), actives largely listed as inhibitors. Recombinant FEN1 flap cleavage, fluorescence, 15 min. actives 0.35% (n = 390,000); further: nearly all actives have a fitted effect of over 65% in size
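Steps: FEN1 (10 nM) dispensed; compound added by pin tool; 15 min at room temperature; substrate added to 50 nM final; reads at 0 min and 15 min; data normalized and fitted (four-parameter Hill).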
WRN inhibitor = blocks human WRN helicase. actives 0.46% (n = 360,000). Potency, µM (top dose mostly 114 µM), actives largely listed as inhibitors. WRN helicase unwinding, fluorescent forked duplex, kinetic. Q14191; further: nearly all actives have a fitted effect of over 55% in size
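Enzyme (20 nM final) and test compound sit together 15 min at room temperature before substrate addition. Substrate is a single-forked duplex oligonucleotide (100 nM) labelled with fluorophore and quencher, with 2 mM ATP; helicase unwinding raises red fluorescence, read kinetically.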
BLM inh = blocks DNA unwinding by human BLM helicase. recombinant BLM DNA unwinding, fluorescence dequenching. AID 2528. P54132. Potency, µM (highest dose often 56.1 µM), hits mostly inhibitors. actives 0.2% (n = 350,000); further: nearly all actives have a fitted effect of over 35% in size
PI5P4K alpha inh = inhibitors of human PI5P4K alpha. P48426. PI5P4Kalpha enzyme, ADP-Glo luminescence, 60 min; active compounds read low. max response, %. AID 652105. actives 1.2% (n = 330,000); active means max response of -50% or lower; inconclusive means between -30% and -50%; inactive means -30% or higher; further: value at the top dose of about 77 µM
Target sequence (P48426 whole entry, looked up): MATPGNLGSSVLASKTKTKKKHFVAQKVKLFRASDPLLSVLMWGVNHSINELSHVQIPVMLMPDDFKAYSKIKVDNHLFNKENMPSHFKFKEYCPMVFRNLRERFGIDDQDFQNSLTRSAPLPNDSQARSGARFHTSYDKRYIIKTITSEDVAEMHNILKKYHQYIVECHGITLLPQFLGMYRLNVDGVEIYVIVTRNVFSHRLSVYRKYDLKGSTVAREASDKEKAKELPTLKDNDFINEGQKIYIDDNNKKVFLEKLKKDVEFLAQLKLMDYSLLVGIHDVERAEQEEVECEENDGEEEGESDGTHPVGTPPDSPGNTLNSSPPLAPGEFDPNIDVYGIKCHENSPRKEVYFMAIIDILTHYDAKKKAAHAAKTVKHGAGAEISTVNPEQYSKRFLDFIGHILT
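Enzyme plus substrate dispensed, test compounds pinned in, then ATP (5 microM final) added. After 60 min at RT, ADP-Glo reagent 1 for 45 min and reagent 2 for 30 min preceded luminescence imaging.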
Hits are given with their value; – = inactive; ? = inconclusive; · = no result given; [ ] = remark or other dose. Unless noted, the call rests on the fitted dose curve; in most records, active means well fitted curve in the direction sought with a large enough effect; inconclusive means small, poorly fitted or top-dose-only effect, or another doubt; inactive means no such curve, though single readings can be large; an effect the other way counts as inactive or inconclusive.

SMILES | APEX1 inh | RECQ1 inh | FEN1 inh | WRN inhibitor | BLM inh | PI5P4K alpha inh
CCCCN1CCCc2cc(CN(CCCN3CCOCC3)C(=O)Nc3ccc(CC)cc3)ccc21 | · | · | – | · | – | ·
Cn1c(-c2ccc(N)cc2)nc2ccccc21 | – | – | – | – | – | –
O=C1c2ccccc2C(=O)C1c1ccnc2ccccc12 | – | – | – | – | – | –
COc1ccc(CCN2C(=O)CC(NC34CC5CC(CC(C5)C3)C4)C2=O)cc1OC (configuration not stated) | – | – | – | – | – | –
O=C1NC(=S)NC(=O)C1=Cc1ccccc1C(=O)O | · | · | – | – | · | -73.0
C[C@H]1Cc2c(-c3ccccc3)nc3c(c2CO1)CN(S(=O)(=O)c1ccc2c(c1)OCCN2C)CC3 | –[12.4 µM] | –[11.5 µM] | · | · | –[12.4 µM] | ·
CCOC(=O)c1c(C)oc2c1c(CN1CCN(C(=O)OCC)CC1)c(O)c1ccccc12 | – | – | – | ? | – | -56
CN=C(c1ccco1)n1c(=S)nc(-c2ccco2)n(C)c1=S | ? | – | – | ? | – | -68
COc1cc(/C=C(\C#N)C(=O)NCCc2ccccc2)cc(OC)c1O | – | – | – | – | – | ?
COc1cc2c(NC3CCN(C)CC3)nc(N3CCCN(C)CC3)nc2cc1OCCCN1CCOCC1 | · | · | 22.4µM | · | · | ·
Cc1c(C(=O)Nc2ccc(C(=O)O)cc2)cnn1C | – | – | – | – | – | –
Cc1ccc(C2C(C#N)=C(N)SC(N)=C2C#N)c(C)c1 | – | – | – | – | – | -62.9
O=c1[nH]c(=O)n(C2OC(CO)C(O)C2O)cc1N1CCOCC1 (configuration not stated) | · | · | – | – | · | –
CC(=O)Nc1ccc2c(c1)CCc1ccccc1-2 | – | · | – | – | – | –
CCCCN(CCC#N)c1ccc(/C=C/c2ccnc3ccccc23)cc1 | · | · | – | · | · | ·
O=C(N/N=C/c1cccnc1)c1cc(Br)ccc1O | – | · | – | – | – | –
C/C=C/c1ccc(OCCCNC2CCCC2)c(OC)c1 | – | – | – | – | – | –
COc1cc2c(cc1OC)-c1c(OC)c(OC)cc3ccnc(c13)C2=O | ? | – | 7.9µM | – | – | –
Cc1ccccc1NC(=O)CSc1[nH]c(=O)cc(C)c1C#N | – | – | ? | – | – | -56.0
CN(C)c1ccc(/C=C/c2cccc3cc4ccccc4nc23)cc1 | · | · | 79.4µM | · | · | ·
N#Cc1c(SCc2c(Cl)cccc2Cl)nc(N)[nH]c1=S | – | · | – | – | · | -65.2
Cc1ccc(Nc2n[nH]c(=S)s2)cc1C | · | · | · | – | · | -73.9
CCOC1=C/C(=C/c2c(N)n3nc(-c4ccccc4)sc3nc2=O)C=CC1=O | – | – | – | ? | – | -83
C[C@@H](C(=O)Nc1nc(-c2ccccn2)cs1)N1C(=O)C2CCCCC2C1=O (some centres not stated) | – | – | – | ? | – | -56
Oc1ccc(N=Cc2ccc(O)c(O)c2)cc1 | – | – | ? | 32µM | 28µM | -79
SMILES | APEX1 inh | RECQ1 inh | FEN1 inh | WRN inhibitor | BLM inh | PI5P4K alpha inh
O=C(O)c1ccc(/C=N/NC(=O)c2cc(-c3ccc4c5c(cccc35)CC4)n[nH]2)cc1 | – | – | ? | ? | – | -73
O=C(N/N=C/c1c[nH]c2ccccc12)c1cc(-c2ccc3ccccc3c2)n[nH]1 | – | – | – | ? | – | -57
O=C(N/N=C/c1cn(-c2cccs2)nc1-c1ccccc1)c1ccccc1O | – | – | – | – | 20µM | –
CCCCS(=O)(=O)N1CCc2nc(COc3ccccc3)c3c(c2C1)CO[C@@H](C)C3 | –[12.4 µM] | –[11.5 µM] | · | · | –[12.4 µM] | ·
CCN1/C(=C/c2cccc[n+]2C)Sc2ccc(OC)cc21 | – | · | ? | –[11.6 µM] | – | –
CCOc1ccccc1CNC(=O)c1ccc(CS(=O)Cc2cccc(Cl)c2)o1 (configuration not stated) | · | · | – | · | – | ·
CCOC(=O)N1CCc2c(sc3c2c(=O)n(CCc2ccccc2)c(=O)n3Cc2c(F)cccc2Cl)C1 | · | · | – | · | – | ·
CC(=O)NC1=NN(C(C)=O)C(C)(c2ccc3ccccc3c2)S1 (configuration not stated) | – | – | – | – | – | –
Oc1ccc(/C=N/NC(=S)Nc2cccnc2)c(O)c1 | – | – | – | – | – | -75.1
O=C(NC(NC(=S)Nc1ccc(F)c([N+](=O)[O-])c1)C(Cl)(Cl)Cl)C(c1ccccc1)c1ccccc1 (configuration not stated) | – | – | · | · | – | ·
COc1cccc(CNC(=O)CSc2nc3ccccc3nc2Cc2ccccc2)c1 | · | · | – | · | – | ·
O=c1/c(=C\c2cc([N+](=O)[O-])cc([N+](=O)[O-])c2O)sc2nc3ccccc3n12 | 35.5µM | 14.1µM | 56.2µM | 35.5µM | – | -95.2
COC(=O)CSC1=C(C#N)C(=O)NC(c2ccccc2)S1 (configuration not stated) | – | – | – | – | – | -56
Cc1ccc(C2C(C(=O)c3cc4ccccc4o3)=C(O)C(=O)N2c2cc(C)on2)cc1 (configuration not stated) | – | · | – | – | – | -52
N#C/C(=C/c1ccc(N2CCCCCC2)o1)c1cccc(F)c1 | – | – | – | – | ? | ·
NC(=O)c1cc2ccc(O)cc2oc1=Nc1ccccc1 | – | – | – | – | – | -72
CCCCN(CCCC)CC(O)c1cc(Cl)cc2c1-c1ccc(Cl)cc1C2=Cc1ccc(Cl)cc1 (configuration not stated) | · | · | – | · | · | ·
Cc1ccc2nc3c(c(C(=O)O)c2c1)CCC3 | ? | – | ? | – | – | ·
C(/Oc1ccccc1)=C1\Nn2c(nnc2-c2cc(-c3ccccc3)n[nH]2)S1 | · | · | – | · | · | ·
CO[C@H]1C[C@H](O[C@H]2[C@H](C)[C@@H](O[C@@H]3O[C@H](C)C[C@H](N(C)C)[C@H]3O)[C@@H](C)C[C@]3(CO3)C(=O)[C@H](C)[C@@H](O)[C@@H](C)[C@@H](C)OC(=O)[C@@H]2C)O[C@@H](C)[C@@H]1O | – | · | · | · | · | ·
CC(=O)Nc1ccc(C(=O)N/N=C/c2cc(Br)cc(Br)c2O)cc1 | – | – | – | – | – | –
O=C(NCc1ccon1)c1ccc(OC2CCN(CCc3ccccc3)CC2)cc1 | – | – | – | – | – | –
CCCn1c2ccccc2c2nc3ccccc3nc21 | – | – | ? | – | – | –
CCCNc1ncc2c(=O)[nH][nH]c(=O)c2n1 | · | · | – | – | · | -55.3
COc1ccc(SCCN2CCN(CCc3ccccc3)CCC2=O)cc1 | – | – | – | · | – | ·

Screens deposited in PubChem by National Center for Advancing Translational Sciences (NCATS).
